# Source: the supplement of paper PMC11060735
# The full ranking holds about 1,800 compounds; the median of “GFP- (p16Ink4a-) cell count relative to negative-control wells” is about 0.99, and the lowest 2% start at about 0.5. This is one part of a sample in which the lowest values are shown more often than they occur.
# Test system: mouse p16Ink4a+/- lung fibroblasts (INKBRITE, bleomycin-injured)
# Assay: GFP- (p16Ink4a-) cell count relative to negative-control wells (fold of vehicle); higher = more p16Ink4a- cells surviving
# Details: 1 µM; 3 days
row,Structure (SMILES),GFP-
1,CN1CC[C@H](c2c(O)cc(O)c3c(=O)cc(-c4ccccc4Cl)oc23)[C@H](O)C1 [Flavopiridol],0.326
2,CCNC(=O)c1[nH]nc(-c2cc(Cl)c(O)cc2O)c1-c1ccc(OC)cc1,0.89
3,CC(C)C[C@H](NC(=O)[C@H](CCc1ccccc1)NC(=O)CN1CCOCC1)C(=O)N[C@@H](Cc1ccccc1)C(=O)N[C@@H](CC(C)C)C(=O)[C@@]1(C)CO1 [Carfilzomib],0.433
4,CC1(C)O[C@@H]2C[C@H]3[C@@H]4CCC5=CC(=O)CC[C@]5(C)[C@@]4(F)[C@@H](O)C[C@]3(C)[C@]2(C(=O)CCl)O1 [Halcinonide],1.02
5,Cc1cc(NC(=O)Nc2ccc(N(C)C)cc2)c2cc(F)cc(F)c2n1,1.15
6,COC(=O)[C@H]1[C@H]2C[C@@H]3c4[nH]c5cc(OC)ccc5c4CCN3C[C@H]2C[C@@H](OC(=O)c2cc(OC)c(OC)c(OC)c2)[C@@H]1OC [Reserpine],0.806
7,COc1ccc(C(C)=O)c(O)c1 [Paeonol],1.18
8,CCO/C(O)=C1\C(C)=NC(C)=C(C(=O)OC)C1c1cccc([N+](=O)[O-])c1 (stereo not drawn) [Nitrendipine],1.18
9,CC(C)C[C@H](NC(=O)CNC(=O)c1cc(Cl)ccc1Cl)B(O)O [Ixazomib],0.394
10,C=CC[N+]1([C@H]2C[C@H]3[C@@H]4CC[C@H]5C[C@H](O)[C@@H](N6CCOCC6)C[C@]5(C)[C@H]4CC[C@]3(C)[C@H]2OC(C)=O)CCCC1 [Rocuronium],0.894
11,C=C1C(=O)[C@@]23C(CC[C@@H]1[C@H]2O)[C@@]12CO[C@]3(O)[C@@H](O)[C@@H]1C(C)(C)CC[C@@H]2O (some centres undefined) [Oridonin],0.884
12,CNC(=O)c1ccccc1Nc1nc(Nc2ccc(N3CCOCC3)cc2OC)ncc1Cl,0.742
13,C#Cc1cccc(Nc2ncnc3cc(OCCOC)c(OCCOC)cc23)c1 [Erlotinib],0.287
14,C[C@]12CC[C@H](O)CC1=CCC1C2CC[C@]2(C)C(n3cnc4ccccc43)=CCC12 (some centres undefined) [Galeterone],1.11
15,CCCC(C)NC(=O)c1ccc(Cl)c(Cl)c1 (centres undefined),1.14
16,Cc1coc2c1C(=O)C(=O)c1c-2ccc2c(C)cccc12 [Tanshinone I],1.03
17,NS(=O)(=O)c1ccc(NC(=O)Nc2ccc(F)cc2)cc1,1.06
18,C[C@H](NC(=O)[C@@H](O)c1cc(F)cc(F)c1)C(=O)N[C@@H]1C(=O)N(C)c2ccccc2-c2ccccc21,0.963
19,Cn1cc(-c2ccc3nnc(Sc4ccc5ncccc5c4)n3n2)cn1,0.95
